This is an account of results in PubChem BioAssay (NCI).

Experiment [1] in a line: NCI Yeast Anticancer Drug Screen. Data for the rad50 strain (AID 155).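 Note: 0% = growth of vehicle-only cultures of the same strain.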 The settings on record: S. cerevisiae rad50 strain growth inhibition, active compounds read high. Summed up:
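Yeast carrying a defined DNA repair defect were exposed to test compounds, and growth was compared with vehicle-treated controls to give percent inhibition.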

Experiment [2] in a line: NCI Yeast Anticancer Drug Screen. Data for the mec2-1 strain (AID 157). The conditions noted are these: S. cerevisiae mec2-1 strain, active compounds read high. Summed up: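 Strain: mec2-1 (DNA repair/cell cycle alteration). Compound exposure, then growth measured; inhibition expressed relative to vehicle.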
The nature of experiment [3]: NCI Yeast Anticancer Drug Screen. Data for the sgs1 mgt1 strain (AID 161).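 Note: 0% = growth of cultures given vehicle only.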 The conditions noted are these: S. cerevisiae sgs1 mgt1 strain, active compounds read high. Summed up:
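Mutant yeast exposed to compound; growth scored against vehicle-only wells.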

Experiment [4] can be described thus: NCI Yeast Anticancer Drug Screen. Data for the cln2 rad14 strain (AID 165).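 Note: 0% = growth equal to vehicle treated cultures.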 The settings on record: S. cerevisiae cln2 rad14 strain, active compounds read high. Summed up:
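Compounds are applied to the cln2 rad14 yeast strain, and growth is then compared with that of vehicle-treated cultures to give inhibition.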

Experiment [5] in a line: NCI Yeast Anticancer Drug Screen. Data for the bub3 strain (AID 167). The settings on record: S. cerevisiae bub3 mutant strain, active compounds read high. Summed up: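 Compounds were applied to a genetically altered yeast strain carrying a cell-cycle control defect. Growth inhibition was scored against vehicle-treated controls.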
The nature of experiment [6]: NCI Yeast Anticancer Drug Screen. Data for the mlh1 rad18 strain (AID 175). The conditions noted are these: S. cerevisiae mlh1 rad18 strain growth inhibition, active compounds read high. Summed up:
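Read-out is yeast growth inhibition, calculated against vehicle-only controls. The compound was applied to a strain engineered with DNA damage repair alterations.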

Where [7] appears, read: at 5.0 µM (retest, dose inferred, filed as 0.5).
[8] abbreviates: at 50.0 µM (retest, dose inferred, filed as 5.0).

Compounds without any hit were thinned out: in the full panel of roughly 79,000, 15% have a hit. Values without a mark were called inactive. Active and inactive are the calls of the source. Cut-off read from the data, not from the text of the source: active = growth inhibition above about 70%; inactive = the rest.

For the compound `CC(=O)OC1COC(N2C(=O)C(=O)c3cc(Br)ccc32)C(OC(C)=O)C1OC(C)=O` (stereo not given), the growth inhibition in experiment [1] (setting [7]) was -11%; in experiment [1] (setting [8]) it was 20%; in experiment [1] (at 50.0 µM), 50.7%; in experiment [2] (setting [7]) it was 1%; in experiment [2] (setting [8]), 7%; in experiment [2] (at 50.0 µM), -12.3%. The growth inhibition is -16% in experiment [3] (setting [7]); 0% in experiment [3] (setting [8]); 2.9% in experiment [3] (at 50.0 µM); -37% in experiment [4] (setting [7]); -4% in experiment [4] (setting [8]); 19.1% in experiment [4] (at 50.0 µM). The growth inhibition in experiment [5] (setting [7]) was -13%; in experiment [5] (setting [8]), 23%; in experiment [5] (at 50.0 µM), 25.4%; in experiment [6] (setting [7]), -2%; in experiment [6] (setting [8]), 14%; in experiment [6] (at 50.0 µM), 12.9%.
As to `O=C(c1ccccc1)C1N=NCC1c1ccc([N+](=O)[O-])cc1` (stereo not given), the growth inhibition is 2% in experiment [1] (setting [7]); -21% in experiment [1] (setting [8]); -3.65% in experiment [1] (at 50.0 µM); 11% in experiment [2] (setting [7]); 9% in experiment [2] (setting [8]); 10.1% in experiment [2] (at 50.0 µM). Besides, the growth inhibition in experiment [3] (setting [7]) is 1%; in experiment [3] (setting [8]), 47%; in experiment [3] (at 50.0 µM), 18.2%; in experiment [4] (setting [7]) it was 5%; in experiment [4] (setting [8]), -4%; in experiment [4] (at 50.0 µM), -4.4%. Moreover, the growth inhibition in experiment [5] (setting [7]) is -5%; in experiment [5] (setting [8]), 5%; in experiment [5] (at 50.0 µM), 84.2% (active); in experiment [6] (setting [7]) it was 0%; in experiment [6] (setting [8]) it was -4%; in experiment [6] (at 50.0 µM), 40.6%.
In the case of `C/C=C/C1=C(Cl)C(=O)[C@@H](Cl)[C@@]1(O)C(=O)OC`, the growth inhibition in experiment [1] (setting [7]) is 48%; in experiment [1] (setting [8]) it was 97% (active); in experiment [1] (at 50.0 µM), 87% (active); in experiment [2] (setting [7]) it was 61%; in experiment [2] (setting [8]), 99% (active); in experiment [2] (at 50.0 µM) it was 90.1% (active). Besides, the growth inhibition was 78% (active) in experiment [3] (setting [7]); 99% (active) in experiment [3] (setting [8]); 91% (active) in experiment [3] (at 50.0 µM); 21% in experiment [4] (setting [7]); 97% (active) in experiment [4] (setting [8]); 79.2% (active) in experiment [4] (at 50.0 µM). Also, the growth inhibition in experiment [5] (setting [7]) was 66%; in experiment [5] (setting [8]), 95% (active); in experiment [5] (at 50.0 µM), 87.3% (active); in experiment [6] (setting [7]), 85% (active); in experiment [6] (setting [8]), 99% (active); in experiment [6] (at 50.0 µM) it was 90.2% (active).
With `O=C(O)C(O)C(O)C(OC1OC(CO)C(O)C(O)C1O)C(O)CO.[Br][Pt].[NH-]C1CCCCC1[NH-]` (stereo not given), the growth inhibition in experiment [1] (setting [7]) was 50%; in experiment [1] (setting [8]), 97% (active); in experiment [1] (at 50.0 µM), 67.8%; in experiment [2] (setting [7]) it was 65%; in experiment [2] (setting [8]), 88% (active); in experiment [2] (at 50.0 µM), 62.9%. In addition, the growth inhibition in experiment [3] (setting [7]) is 89% (active); in experiment [3] (setting [8]), 99% (active); in experiment [3] (at 50.0 µM), 89.5% (active); in experiment [4] (setting [7]), 24%; in experiment [4] (setting [8]), 72% (active); in experiment [4] (at 50.0 µM) it was 72% (active). The growth inhibition in experiment [5] (setting [7]) is 79% (active); in experiment [5] (setting [8]), 97% (active); in experiment [5] (at 50.0 µM), 83.6% (active); in experiment [6] (setting [7]), 69%; in experiment [6] (setting [8]) it was 98% (active); in experiment [6] (at 50.0 µM) it was 56%.
As for `CCNC(=S)N/N=C/c1ccccn1`, the growth inhibition in experiment [1] (setting [7]) is -15%; in experiment [1] (setting [8]) it was 95% (active); in experiment [1] (at 50.0 µM), 81.5% (active); in experiment [2] (setting [7]) it was -42%; in experiment [2] (setting [8]), 92% (active); in experiment [2] (at 50.0 µM), 84% (active). For the same compound, the growth inhibition in experiment [3] (setting [7]) is -29%; in experiment [3] (setting [8]) it was 95% (active); in experiment [3] (at 50.0 µM), 78.2% (active); in experiment [4] (setting [7]) it was -21%; in experiment [4] (setting [8]), 95% (active); in experiment [4] (at 50.0 µM), 81.2% (active). In addition, the growth inhibition in experiment [5] (setting [7]) is -15%; in experiment [5] (setting [8]), 95% (active); in experiment [5] (at 50.0 µM), 82.5% (active); in experiment [6] (setting [7]) it was -33%; in experiment [6] (setting [8]), 97% (active); in experiment [6] (at 50.0 µM) it was 76.5% (active).
Turning to `CN(C)C(=O)N(C)/N=C/c1ccc([N+](=O)[O-])o1`, the growth inhibition in experiment [1] (setting [7]) was 10%; in experiment [1] (setting [8]) it was 56%; in experiment [1] (at 50.0 µM), 80.3% (active); in experiment [2] (setting [7]) it was 1%; in experiment [2] (setting [8]), 21%; in experiment [2] (at 50.0 µM), 53.5%. The growth inhibition in experiment [3] (setting [7]) is 8%; in experiment [3] (setting [8]), 68%; in experiment [3] (at 50.0 µM) it was 90.8% (active); in experiment [4] (setting [7]), 4%; in experiment [4] (setting [8]), 30%; in experiment [4] (at 50.0 µM) it was 42.2%. Further, the growth inhibition is 5% in experiment [5] (setting [7]); 42% in experiment [5] (setting [8]); 40% in experiment [5] (at 50.0 µM); 21% in experiment [6] (setting [7]); 68% in experiment [6] (setting [8]); 89.5% (active) in experiment [6] (at 50.0 µM).
In the case of `CCCC(=O)OCc1cc(=O)n(C)c2c3c4c(cc12)c(C)cc(=O)n4CO3`, the growth inhibition was 86% (active) in experiment [1] (setting [7]); 99% (active) in experiment [1] (setting [8]); 25% in experiment [1] (at 50.0 µM); 58% in experiment [2] (setting [7]); 100% (active) in experiment [2] (setting [8]); -11.2% in experiment [2] (at 50.0 µM). Also, the growth inhibition is 79% (active) in experiment [3] (setting [7]); 100% (active) in experiment [3] (setting [8]); 22.8% in experiment [3] (at 50.0 µM); 63% in experiment [4] (setting [7]); 99% (active) in experiment [4] (setting [8]); 13.6% in experiment [4] (at 50.0 µM). For the same compound, the growth inhibition in experiment [5] (setting [7]) was 84% (active); in experiment [5] (setting [8]) it was 98% (active); in experiment [5] (at 50.0 µM) it was -11%; in experiment [6] (setting [7]) it was 83% (active); in experiment [6] (setting [8]), 99% (active); in experiment [6] (at 50.0 µM), 22.4%.
For `CCOC(=O)C(=C=C=C(c1ccccc1)c1ccccc1)C(=O)OCC`, the growth inhibition in experiment [1] (setting [7]) is -3%; in experiment [1] (setting [8]), 6%; in experiment [1] (at 50.0 µM) it was 33.9%; in experiment [2] (setting [7]) it was -2%; in experiment [2] (setting [8]) it was 17%; in experiment [2] (at 50.0 µM) it was 23.5%. Moreover, the growth inhibition in experiment [3] (setting [7]) is -3%; in experiment [3] (setting [8]) it was 40%; in experiment [3] (at 50.0 µM) it was 78.2% (active); in experiment [4] (setting [7]) it was 0%; in experiment [4] (setting [8]) it was 1%; in experiment [4] (at 50.0 µM) it was 50.1%. The growth inhibition in experiment [5] (setting [7]) is -4%; in experiment [5] (setting [8]), 6%; in experiment [5] (at 50.0 µM), 31%; in experiment [6] (setting [7]) it was -4%; in experiment [6] (setting [8]), 6%; in experiment [6] (at 50.0 µM), 50.5%.
Turning to `CC1(C)CC(=O)C(C=NC(=S)c2ccccc2)=C(O)C1`, the growth inhibition is 21% in experiment [1] (setting [7]); 27% in experiment [1] (setting [8]); -43.3% in experiment [1] (at 50.0 µM); 4% in experiment [2] (setting [7]); 13% in experiment [2] (setting [8]); -54% in experiment [2] (at 50.0 µM). In addition, the growth inhibition was 6% in experiment [3] (setting [7]); 9% in experiment [3] (setting [8]); -37.1% in experiment [3] (at 50.0 µM); 11% in experiment [4] (setting [7]); 14% in experiment [4] (setting [8]); -0.6% in experiment [4] (at 50.0 µM). For the same compound, the growth inhibition in experiment [5] (setting [7]) is 20%; in experiment [5] (setting [8]) it was 32%; in experiment [5] (at 50.0 µM) it was -13.4%; in experiment [6] (setting [7]), 14%; in experiment [6] (setting [8]), 27%; in experiment [6] (at 50.0 µM), 22.1%.
With `CCOC(=O)/C(=C\c1ccc(Br)cc1)C(C)=O`, the growth inhibition is 28% in experiment [1] (setting [7]); 98% (active) in experiment [1] (setting [8]); 92.5% (active) in experiment [1] (at 50.0 µM); 29% in experiment [2] (setting [7]); 99% (active) in experiment [2] (setting [8]); 94.2% (active) in experiment [2] (at 50.0 µM). Further, the growth inhibition in experiment [3] (setting [7]) is 48%; in experiment [3] (setting [8]), 98% (active); in experiment [3] (at 50.0 µM) it was 93.5% (active); in experiment [4] (setting [7]), 34%; in experiment [4] (setting [8]), 98% (active); in experiment [4] (at 50.0 µM) it was 92.5% (active). Also, the growth inhibition in experiment [5] (setting [7]) is 71% (active); in experiment [5] (setting [8]), 99% (active); in experiment [5] (at 50.0 µM), 92.3% (active); in experiment [6] (setting [7]), 70% (active); in experiment [6] (setting [8]), 99% (active); in experiment [6] (at 50.0 µM), 91.7% (active).
